# Shown is part of a subset that was picked to be rich in hits.
# PNC assembly inh: blocks assembly of the perinucleolar compartment; activity change (PNC), negative = inhibition, % at 10 µM; AID 2417; actives 3.1% (n = 140,000); PC3M PTB-GFP, PNC prevalence imaging, 16 h; active compounds read low;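 active = readout at or below -70, meaning at least 70% loss of cells showing the perinucleolar compartment, a nuclear body marking cancer cells; inconclusive = readout between -30 and a set limit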
#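 Compounds are pinned in duplicate onto adhered PC3M cells stably expressing GFP-tagged PTB and incubated 16 h at 37 C. Cells are then fixed, nuclei stained with Hoechst, and PNC-positive cells counted.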
# HttQ103 aggreg: mutant huntingtin aggregation inhibition | PC12 HttQ103-GFP aggregates, Acumen cytometry, 40 h | actives 1.1% (n = 220,000) | Potency, µM (series often up to 46.1 µM), usual class: inhibitors; also: nearly all actives have a fitted effect of over 60% in size
#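 Aggregates are detected as GFP objects 1–25 µm with signal 6 STDEV over background in lysates of induced PC12 cells. These carry Huntingtin exon 1 with 103 glutamines fused to GFP under an ecdysone promoter; compounds titrated.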
# HTT ATP protect: cytoprotection in Huntington HTT-Q103 PC12 cell model; PC12 HTT-Q103 induced, cytoprotection, ATP luminescence, 40 h; Potency, µM (titrated, usually from 56.4 µM), most hits filed as activators; actives 0.14% (n = 230,000); AID 1471; also: nearly all actives have a fitted effect of over 45% in size
#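 Rat PC12, Q103 Htt exon1-GFP fusion, ecdysone promoter; tebufenozide inducer 100 nM final; compound titration; qHTS, 1500 cells/well; ATPlite luminescent read.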
# Numbers stand for hits; i = inactive; ? = inconclusive; nt = no result shown; [ ] = dose if it differs, or a comment. Unless noted, calls follow the shape of the dose curve; as a rule, active = well fitted curve in the direction sought with a large enough effect; inconclusive = small, poorly fitted or top-dose-only effect, or another doubt; inactive = no such curve, though single readings can be large; an effect the other way counts as inactive or inconclusive.
SMILES,PNC assembly inh,HttQ103 aggreg,HTT ATP protect
CCn1cc(C(=O)NCc2ccco2)c(=O)c2cc(S(=O)(=O)N3CCCCCC3)ccc21,?,12.6µM,i[10 µM]
CCOC(=O)N1CCN(C(=O)c2cc(-c3ccc(OCC)cc3)nc3ccccc23)CC1,-95.4,i,i
CCOC(=O)c1cn(Cc2cccc(Cl)c2)nn1,-114,i,nt
COc1ccc(-c2cc(-n3c(C(F)(F)F)nc4ccccc43)n(CCC#N)n2)cc1,?,2.82µM,i
CN(CCc1ccc(Cl)c(Cl)c1)C[C@@H](O)COc1ccc(NS(C)(=O)=O)cc1,nt,nt,i[1.9 µM]
Cc1cc(-c2ccc([N+](=O)[O-])cc2)nc2ccccc12,nt,i,i[10 µM]
Cc1ccccc1CN1C[C@@H]2C[C@@H](c3cn[nH]c3-c3ccccc3)N3CCC[C@@]23C1=O,nt,i,i
Cc1ccc(N2C(=O)C3C4C=CC(CNC(=S)Nc5ccc(F)cc5)(O4)C3C2=O)cc1 (configuration not stated),-80,i,i[10 µM]
O=C1NC(c2ccc(Cl)cc2)Nc2ccccc21 (configuration not stated),nt,i[9.22 µM],i[10 µM]
Cc1ccc(S(=O)(=O)CCSc2nc(C)cc(C(F)(F)F)c2C#N)cc1,-119,?,i[10 µM]
N#CC12COC3(CCCCC3C1(C#N)C#N)OC2=N (configuration not stated),nt,i[9.22 µM],i[10 µM]
CC(C)CCNC(=O)C(c1ccncc1)N(CC1CCCO1)C(=O)Cn1nnc(-c2ccc(F)cc2)n1 (configuration not stated),nt,i[9.22 µM],i[10 µM]
COc1cccc(C2CC(c3c(F)cccc3Cl)n3nc(N)nc3N2)c1 (configuration not stated),-110,i,i[1.9 µM]
Cn1nc(C(=O)NCc2ccco2)c2ccccc2c1=O,i,i,i[10 µM]
O=C(NCCO)c1ccccc1O,i,i,i
O=C(NC1CC2CCC1C2)C1CCN(S(=O)(=O)c2ccc(-c3nn[nH]n3)cc2)CC1 (configuration not stated),i,i,i[10 µM]
Cc1c(=O)n(OCc2ccc(Cl)cc2)c2ccccc2[n+]1[O-],nt,i[9.22 µM],i
CC(C)C(NC(=O)CSc1ccc(Cl)cc1)C(C)C,-83,i,i
Cc1ccccc1S(=O)(=O)c1cc2ccccc2nc1N,nt,i,i
CCC(C)NC(=O)CSc1ccc(Cl)cc1 (configuration not stated),i,i,i[10 µM]
Nc1cc(Br)c(N)c(Br)c1,-93,i,i
O=C(c1ccco1)N1CCN(C(=O)N2c3ccccc3Sc3ccccc32)CC1,-89,i,i
CN(C)c1ccc(-c2nc3n(n2)C(c2cccnc2)C2=C(CC(C)(C)CC2=O)N3)cc1 (configuration not stated),i,i,i
CC(C)(C)S(=O)(=O)c1ccccc1C(=O)O,i,i,i[10 µM]
Cc1cccc(C)c1OCc1nnc2c3cnn(C)c3ncn12,i,i,i
SMILES,PNC assembly inh,HttQ103 aggreg,HTT ATP protect
CCCn1c(NC(=O)c2ccccc2)nc2ccccc21,i,i,i
C[C@H](NS(=O)(=O)c1ccccc1F)C(=O)OCC(=O)N1CCc2ccccc21,-93,i,i
NC(=O)c1cc2ccccc2o/c1=N\NC(=O)c1ccco1,-119,i,i[10 µM]
CCCCn1c(-c2nonc2N)nc2ccccc21,i,?,i[10 µM]
CC(=O)N1c2c(cc(Br)cc2S(=O)(=O)N2CCN(C(=O)c3ccco3)CC2)CC1C (configuration not stated),-100,i,i[10 µM]
O=C(N/N=C/c1cc(Cl)cc([N+](=O)[O-])c1O)c1cc(-c2ccccn2)nc2ccccc12,nt,i[9.22 µM],i[10 µM]
Cc1cccc(OCCCC(=O)NC(C)c2ccccc2)c1 (configuration not stated),i,i,i
O=C(Cn1cnc2sc(-c3ccccc3)cc2c1=O)NCc1ccccc1,i,i,i
O=[N+]([O-])c1ccc(-c2nc(C(Cl)Cl)c3ccccc3n2)cc1,nt,1.8µM,i[10 µM]
COc1cccc(NC(=O)CCc2nc(-c3ccccc3F)no2)c1,i,?,i
CCC(=O)Nc1cc(ON=C(C)C)cc([N+](=O)[O-])c1,i,i,nt
CCc1nnc(NC(=O)c2ccc(S(=O)(=O)N3CCCc4ccccc43)cc2)o1,i,8.9µM,i[10 µM]
CCOC(=O)C1CCCCN1Cc1cn(C)nc1-c1ccccc1F (configuration not stated),nt,i[9.22 µM],i[10 µM]
N#C/C(=C/c1ccc(Br)o1)C(N)=S,nt,i[9.22 µM],i[10 µM]
Cc1cc(NC(=O)c2cccs2)no1,nt,i[9.22 µM],i[10 µM]
COc1ccccc1Oc1ccc(N/C=C/C(=O)c2ccco2)cc1,nt,i[9.22 µM],i
CC1(C)Cc2cccc(OCC(=O)N3CCN(S(=O)(=O)c4ccccc4F)CC3)c2O1,-94,i,i
CCN1C(=O)[C@H]2[C@H]3[C@H](O)[C@H](O)C/C(=N/OC)[C@@H]3CC[C@@H]2C1=O,nt,nt,i[10 µM]
CCOC(=O)CCSc1nc(C)c2cc(C)c(C)cc2n1,?,i,i[1.9 µM]
CCCCCCn1c(SCCC)nc2c1c(=O)[nH]c(=O)n2C,-86,i,i
COc1ccc2cc1Oc1ccc(cc1)CC1c3c(cc4c(c3Oc3cc5c(cc3OC)CCN(C)C5C2)OCO4)CCN1C (configuration not stated),nt,i,i
CNS(=O)(=O)c1cccc(C(=O)Nc2cccc(Cl)c2)c1,-93.9,i,i
O=C(OC(C(=O)NC1CCCCC1)c1ccccc1)c1ccco1 (configuration not stated),?,i,i[10 µM]
COc1ccc(-c2cc(C(=O)OC(C)C(=O)Nc3c(C)n(C)n(-c4ccccc4)c3=O)c3ccccc3n2)cc1 (configuration not stated),-86.0,i,i[10 µM]
Cc1c(/C=N/NC(=O)C2(O)c3ccccc3-c3ccccc32)cnn1C,i,i,nt
SMILES,PNC assembly inh,HttQ103 aggreg,HTT ATP protect
COc1ccc(-c2c[n+]3c(n2-c2ccc(C)cc2)CCCCC3)cc1,nt,i[9.22 µM],i[10 µM]
O=C1[C@H]2[C@H]3[C@H](O)[C@H](O)C/C(=N/OCc4ccccc4)[C@@H]3CC[C@@H]2C(=O)N1Cc1ccc2c(c1)OCO2,nt,nt,i[10 µM]
COc1ccc(C2Nc3ccccc3C(=O)N2Cc2ccco2)cc1COc1ccccc1F (configuration not stated),i,i,i
COc1ccc(C(=O)Oc2c(C)occc2=O)cc1OC,?,i,i[10 µM]
O=C(N/N=C/c1ccc(O)cc1)c1nc(-c2ccccc2)n(-c2ccccc2)n1,-100,i,nt
Cc1ncccc1C(=O)N1CCCC(CNC(=O)c2ccc(-c3ccccc3)cc2)C1 (configuration not stated),nt,i[9.22 µM],i[10 µM]
COc1ccccc1C1=NOC(Cn2c(NCCCO)nc3c2c(=O)n(C)c(=O)n3C)C1 (configuration not stated),nt,i[9.22 µM],i[10 µM]
CC(C)C(=O)Nc1cc(S(=O)(=O)Nc2cccc(Cl)c2)ccc1Cl,i,?,i[10 µM]
O=C(CSc1nnc(-c2ccncc2)n1CCc1ccccc1)N1CCCC1,nt,i[9.22 µM],i[10 µM]
Brc1ccccc1-c1nnc(COc2ncnc3ccccc23)o1,nt,i[9.22 µM],i[10 µM]
CC(=O)N1CCc2cc(S(=O)(=O)NCCC(=O)NC3CCN(Cc4ccccc4)CC3)ccc21,i,i,i
CCCNS(=O)(=O)c1ccc(OCC(=O)OC)cc1,i,i,i
Nc1ccccc1C(=O)N(Cc1ccccc1)Cc1ccccc1,-100,i,i[10 µM]
COc1cc(/C=N/NC(=O)c2nc(-c3ccccc3)n(-c3ccccc3)n2)ccc1O,i,i,i[10 µM]
CCOC(=O)c1sc2ncn(C(C)C(=O)OCC)c(=O)c2c1C (configuration not stated),?,i,i[10 µM]
O=C(OC(C(=O)NC1CCCC1)c1ccccc1F)c1ccco1 (configuration not stated),-139.2,i,i
O=C(Nc1ccc(Cc2ccncc2)cc1)c1ccc(S(=O)(=O)N2CCCC2)cc1,nt,11.2µM,nt
Cc1ncc(CO)c2cc(S(=O)(=O)c3ccc(F)cc3)c(=O)oc12,i,i,i
CCc1c(C)sc(NC(=O)c2cccs2)c1C(=O)OC(C)C,i,i,i
Clc1ccc2c(c1)C(C1=NCCN1)c1ccccc1CS2 (configuration not stated),?,i,nt

# Screening results deposited in PubChem by National Center for Advancing Translational Sciences (NCATS).
